Assay results from PubChem BioAssay (NCATS).
Results filed as inconclusive are left out. The source made the active and inactive calls. Unless noted, no rule for the calls is given here.

Columns and labels:
[1] = qHTS profiling of the MIPE4 collection as inhibitors of Plasmodium falciparum (3D7) proliferation (AID 743344);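 also: scaled between DMSO vehicle wells and 0.29 µM artemisinin as full inhibition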; conditions: P. falciparum 3D7 in erythrocytes, SYBR Green DNA fluorescence, 72 h; at 28.5 µM unless noted
Summary of the method: (§1)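 Erythrocytes infected with P. falciparum (0.3% parasitemia, 2.5% hematocrit) incubated with compounds 72 h at 37 C, 5% CO2. Lysis with saponin/Triton buffer containing SYBR Green I, overnight at room temperature in the dark; DNA fluorescence (485/535 nm) normalised to 0.29 uM artemisinin and DMSO.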

[2] = qHTS profiling of the MIPE4 collection as inhibitors of Plasmodium falciparum (DD2) proliferation (AID 743345); conditions: P. falciparum Dd2 in erythrocytes, SYBR Green DNA, 72 h; at 28.5 µM unless noted
Summary of the method: as §1

[3] = High-throughput drug toxicity screening in the BPDCN cell line Gen2.2 (AID 1224824); conditions: Gen2.2 BPDCN cells; at 45.8 µM (top of the series) unless noted;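 also: cells exposed to compounds for 48 h before reading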
Summary of the method: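 Gen2.2 cells (500/well) in phenol red-free RPMI with 10% FBS were exposed to compounds for 48 h at 37 °C, 5% CO2. Viability was read by CellTiter-Glo luminescence and normalized to DMSO (100%) and 9.2 uM bortezomib (0%).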

[4] = High-throughput drug toxicity screening in the BPDCN cell line Cal-1 (AID 1224825); conditions: Cal-1 BPDCN cell viability, qHTS; at 45.8 µM (top of the series) unless noted
Summary of the method: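 Cal-1 cells, 500 per well in phenol-red-free RPMI with 10% FBS, exposed to compounds for 48 hours at 37C, 5% CO2. Viability read by CellTiter-Glo luminescence; percent activity normalized to DMSO (100%) and 9.2 uM bortezomib final (0%).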

[5] = qHTS assay for measurement of the activity of small molecule inhibitors on Zika virus induced Caspase-3 activity in human iPSC derived neural progenitor cells (hNPCs) (AID 1224857; active = well fitted curve in the direction sought with a large enough effect; an effect the other way counts as inactive or inconclusive; also: % of control where 0% means no effect; nearly all actives have a fitted effect of over 65% in size)
Summary of the method: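 Caspase-3/7 induction by a 6-hour ZIKV infection was quantified with a luminescent Caspase-Glo 3/7 reagent incubated 30 minutes at room temperature. Compounds were preincubated with hNPCs for 1 hour; inhibition was calculated against uninfected and infected control wells.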

[6] = qHTS assay for measurement of the activity of small molecule inhibitors on Zika virus induced Caspase-3 activity in human astrocytoma cells (AID 1224859; active = well fitted curve in the direction sought with a large enough effect; an effect the other way counts as inactive or inconclusive;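 also: plate controls were ZIKV-infected untreated cells for no effect and uninfected cells for full effect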)
Summary of the method: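 In SNB-19 cells plated at 250 cells/well and grown 16-20 h, compounds were applied 1 h before ZIKV (2 FFU/cell). Six hours later caspase-3/7 luminescence was recorded.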

[7] = qHTS Screen of the MIPE 4.0 Collection Against Ewings Sarcoma (RDES) (AID 1259252; active = well fitted curve in the direction sought with a large enough effect; an effect the other way counts as inactive or inconclusive; also: nearly all actives have a fitted effect of over 35% in size; also: potency is read from the fitted curve at half-maximal effect)
Summary of the method: (§2)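 Dose series incubated 48 h with cells in RPMI plus 5% FBS, glutamine and penicillin/streptomycin; cell viability then quantified via CellTiter-Glo.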

[8] = qHTS Screen of the MIPE 4.0 Collection Against Ewings Sarcoma (TC71) (AID 1259253; active = well fitted curve in the direction sought with a large enough effect; an effect the other way counts as inactive or inconclusive; also: nearly all actives have a fitted effect of over 40% in size; also: potency is read from the fitted curve at half-maximal effect)
Summary of the method: as §2

[9] = qHTS profiling of the MIPE4 collection as inhibitors of Plasmodium falciparum (DD2) proliferation (Rep 2) (AID 743346); conditions: P. falciparum Dd2 in erythrocytes, SYBR Green DNA, 72 h; at 28.5 µM unless noted
Summary of the method: as §1

[10] = qHTS profiling of the MIPE4 collection as inhibitors of Plasmodium falciparum (HB3) proliferation (AID 743347);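 also: plate controls were DMSO vehicle wells for no effect and artemisinin wells for full effect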; conditions: P. falciparum HB3 in erythrocytes, SYBR Green DNA, 72 h; at 28.5 µM unless noted
Summary of the method: as §1

[11] = qHTS Screen of the MIPE 4.0 Collection Against Ewings Sarcoma (TC32) (AID 1259256; active = well fitted curve in the direction sought with a large enough effect; an effect the other way counts as inactive or inconclusive; also: nearly all actives have a fitted effect of over 45% in size; also: potency is read from the fitted curve at half-maximal effect)
Summary of the method: as §2

[12] = qHTS Screen of the MIPE 4.0 Collection Against Ewings Sarcoma (EW8) (AID 1259255; active = well fitted curve in the direction sought with a large enough effect; an effect the other way counts as inactive or inconclusive; also: nearly all actives have a fitted effect of over 35% in size; also: potency is read from the fitted curve at half-maximal effect;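 as to viability: 100% = DMSO-treated cells and 0% = medium-only wells without cells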)
Summary of the method: as §2

[13] = qHTS profiling for inhibitors of Plasmodium falciparum (HB3) proliferation (AID 743324; active = well fitted curve in the direction sought with a large enough effect; an effect the other way counts as inactive or inconclusive;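 also: 100% = DMSO vehicle wells and 0% = artemisinin-treated control wells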); conditions: Plasmodium falciparum HB3 blood-stage proliferation; at 28.7 µM (top of the series) unless noted
Summary of the method: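 P. falciparum HB3 grown in erythrocytes (0.3% parasitemia, 2.5% hematocrit final) with compound for 72 h at 37 C, 5% CO2. Parasite DNA detected by SYBR Green after saponin/triton lysis overnight; normalized to 0.29 uM artemisinin and DMSO.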

[14] = Identifying Small Molecule Inhibitors of Pancreatic Cancer Stem Cells (SN12C, Adherent) (AID 1259358; active = well fitted curve in the direction sought with a large enough effect; an effect the other way counts as inactive or inconclusive;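 also: cell survival measured after 48 h of compound exposure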)
Summary of the method: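 Endpoint: ATP-based luminescence, 48 h drug exposure. Bortezomib at 9.2 uM final as full-kill control; DMSO vehicle as negative control; activity normalized between vehicle and cell-free wells.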

[15] = Identifying Small Molecule Inhibitors of Pancreatic Cancer Stem Cells (SN12C, Spheroid) (AID 1259360; active = well fitted curve in the direction sought with a large enough effect; an effect the other way counts as inactive or inconclusive;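 also: 100% = DMSO-treated cells and 0% = wells without cells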); conditions: Potency: SN12C spheroid viability
Summary of the method: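 After a 4 h attachment period, compounds were pinned into wells and cultures held 48 h under standard incubator conditions. Viability was then measured as CellTiter-Glo luminescence following 10 min at room temperature.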

Row | Compound | parasite growth, % of DMSO control [1] [%] | parasite growth remaining, % of DMSO control (lower = more inhibition) [2] [%] | cell viability, % of control (lower = more cytotoxic) [3] [%] | viability (% of control) [4] [%] | Potency [5] | Potency [6] | Potency [7] | Potency [8] | parasite growth, % of control (lower = inhibition) [9] [%] | growth, % of control [10] [%] | Potency [11] | Potency [12] | remaining proliferation (% of control), lower = more inhibition [13] [%] | Potency [14] | Potency [15]
1 | CC=C1C2C=C(C)CC1(N)c1ccc(=O)[nH]c1C2 (stereo not drawn) | 100 | 19.1 | 164 | 128 | inactive | inactive | inactive | 23.5 µM (active) | – | – | – | – | – | – | –
2 | O=C(CO)N1CCC(c2[nH]nc(-c3ccc(Cl)cc3)c2-c2ccncn2)CC1 | 25.8 | 82.9 | 421 | 97.4 | inactive | inactive | inactive | inactive | 53.8 | 30.6 | – | – | – | – | –
3 | COc1ccc(-c2cc(=O)c3c(O)cc(O[C@@H]4O[C@H](CO[C@@H]5O[C@@H](C)[C@H](O)[C@@H](O)[C@@H]5O)[C@@H](O)[C@H](O)[C@@H]4O)cc3o2)cc1O | 30.1 | 28.6 | 93 | 111 | inactive | inactive | 18.7 µM (active) | 18.7 µM (active) | 33.2 | 23.4 | 26.4 µM (active) | – | – | – | –
4 | CCNC(=O)[C@H]1O[C@@H](n2cnc3c(N)nc(NCCc4ccc(CCC(=O)O)cc4)nc32)[C@H](O)[C@H]1O | 93.9 | 110 | 96.2 | 129 | inactive | inactive | inactive | inactive | – | 99.8 | – | – | – | – | –
5 | CC[C@H](C)n1cc(C)c2c(C(=O)NCc3c(C)cc(C)[nH]c3=O)cc(-c3ccc(N4CCNCC4)nc3)cc21 | 4.84 | 8.83 | 133 | 39.5 | inactive | inactive | 23.5 µM (active) | 11.8 µM (active) | – | 6.2 | 18.7 µM (active) | – | – | – | –
6 | CCCCCOC(=O)Nc1nc(=O)n([C@@H]2O[C@H](C)[C@@H](O)C2O)cc1F (stereo partly drawn) | 253 | 102 | 124 | 102 | inactive | inactive | inactive | – | 83.9 | – | 20.9 µM (active) | inactive | – | – | –
7 | CN(C)CCCNC(=O)c1ccc(-c2cc(O)c3ncccc3c2)cc1 | 25.8 | 15.1 | 48.4 | 19.6 | inactive | inactive | 16.6 µM (active) | – | 23.5 | 8.59 | 14.8 µM (active) | 14.8 µM (active) | 5.15 | inactive | inactive
8 | CC1(COc2ccc3c(c2)ncn3-c2ccc3cccc(N4CCC(N)CC4)c3n2)COC1 | 5.45 | 6.71 | 5.87 | 3.06 | inactive | inactive | inactive | inactive | 14.5 | 4.9 | inactive | – | – | – | –
9 | C[C@H](CCC(=O)O)[C@H]1CC[C@H]2[C@H]3[C@@H](CC[C@]12C)[C@@]1(C)CC[C@@H](O)C[C@H]1C[C@@H]3O | – | – | 75.1 | 35.2 | inactive | inactive | inactive | – | – | – | inactive | 18.7 µM (active) | – | – | –
10 | CCc1cccc(CC)c1NC(=O)N1Cc2[nH]nc(NC(=O)c3ccc(N4CCN(C)CC4)cc3)c2C1 | 19 | 82.8 | 146 | 12.8 | inactive | inactive | 5.9 µM (active) | 4.18 µM (active) | – | 6.85 | 0.526 µM (active) | – | – | – | –
11 | CN1CC(=O)NC1=NC(=O)Nc1cccc(Cl)c1 | 78.1 | 83.9 | 3.29 | 31.9 | inactive | inactive | inactive | – | 23.4 | – | inactive | inactive | – | – | –
12 | CCC(=O)NCC[C@@H]1CCc2ccc3c(c21)CCO3 | 98.2 | 89.9 | 184 | 117 | inactive | inactive | inactive | – | 71.2 | 107 | inactive | inactive | – | – | –
13 | CCC(c1ccc(O)cc1)C(CC)c1ccc(O)cc1 (stereo not drawn) | 84.9 | 90 | 149 | 104 | inactive | inactive | 0.743 µM (active) | – | 75 | 106 | 1.48 µM (active) | 1.87 µM (active) | – | – | –
14 | CC1=C(C(=O)Nc2cc3cn[nH]c3cc2F)C(c2ccc(C(F)(F)F)cc2)CC(=O)N1 (stereo not drawn) | 5.13 | 8.5 | 88.7 | 58 | inactive | inactive | 1.48 µM (active) | – | 7.16 | 5.72 | inactive | inactive | – | – | –
